Active and inactive are the calls of the source. Unless noted, how the calls were made is not given here.

The nature of assay [1]: compounds binding Alexa647 anti-His antibody – biochemical, small-molecule microarray, 635 nm fluorescence, artefact control for SMM control protein annotation, primary screen (AID 1128).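 Further: score merges feature fluorescence with signal-to-noise for each printed compound spot.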 The settings on record: higher = more signal.
For assay [2], the system named is Human papillomavirus type 1a E7 protein (residues 1-88). Nature of the assay: HPV1a E7 small-molecule binders, primary screen, biochemical, small-molecule microarray, residues 1-88, 635 nm (AID 1129). The settings on record: small-molecule microarray binding, fluorescence 635 nm; higher = more signal.
Assay [3] has as its target Focal adhesion kinase 1 (Homo sapiens) (UniProt Q05397). Kind of assay: PTK2 protein binding on printed compound slides – biochemical, small-molecule microarray, 635/667 nm fluorescence, BSA, DTT, primary screen (AID 1130).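 Further: composite of spot emission at 667 nm and signal to noise over triplicate slides.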 The settings on record: 635 nm fluorescence, higher = more signal.
For assay [4], the system named is Fibrinogen (Alexa647-labelled). Kind of assay: Alexa647-fibrinogen binding to printed small molecules – biochemical, small-molecule microarray, 635/667 nm fluorescence, artefact control for SMM control-protein annotation, profiling panel (AID 1131).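 Further: z-score merges 667 nm fluorescence with per-spot signal-to-noise over triplicate slides.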 The settings on record: fibrinogen-A647 binding fluorescence, higher = more signal.
Assay [5] deals with Follistatin (Homo sapiens) (UniProt P19883). Nature of the assay: FST protein binding to printed compounds – biochemical, small-molecule microarray, 635/667 nm fluorescence, primary screen (AID 1132). The settings on record: 635 nm fluorescence, higher = more signal.
The target of assay [6] is Fibroblast growth factor 2 (Homo sapiens) (UniProt P09038). Nature of the assay: basic fibroblast growth factor binding to printed compounds – biochemical, small-molecule microarray, 635/667 nm fluorescence, primary screen (AID 1133). The settings on record: FGF2, fluorescence 635/667, higher = more signal.
Assay [7] can be described thus: JC-1 mitochondrial potential readout, lung cancer cells – cell-based, A549, JC-1 fluorescence, basal, 24 h, 100 nL, profiling panel (AID 1138).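 Further: A549 lung adenocarcinoma cells under basal conditions with no added stimulus; test concentration not given here.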 The settings on record: higher = more signal.
The next assay deals with Lefty1. Nature of the assay: Lefty1 protein binding to printed compounds – biochemical, small-molecule microarray, 635/667 nm fluorescence, primary screen (AID 1139). The settings on record: fluorescence 635/667, higher = more signal.
Assay [8] deals with wheat germ agglutinin (Triticum aestivum), Alexa647-labelled. Kind of assay: Alexa647-WGA lectin binding to printed small molecules – biochemical, small-molecule microarray, 635/667 nm fluorescence, artefact control for SMM control-protein annotation, profiling panel (AID 1140).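 Further: score merges 667 nm feature emission with signal to noise over triplicate slides.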 The settings on record: WGA-A647 binding, 635 nm fluorescence, higher = more signal.
Assay [9] deals with Luciferin 4-monooxygenase (Photinus pyralis) (UniProt P08659). Kind of assay: inhibition of purified Photinus pyralis luciferase – biochemical, luminescence, purified enzyme, 2006 set, primary screen (AID 1141).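 Further: cell-free assay with purified firefly luciferase at 100 ng per well in PBS; test concentration not given here.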 The settings on record: purified firefly luciferase, SteadyGlo luminescence, 30 min; higher = more signal, called active from +8 up or from −8 down.
For assay [10], the system named is Wnt5a (protein binding on small-molecule microarray). Nature of the assay: small molecules binding Wnt5a protein – biophysical, small-molecule microarray, 635/667 nm fluorescence, primary screen (AID 1142).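 Further: fluorescence read at 667 nm with signal to noise per printed feature.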 The settings on record: 635 nm fluorescence, higher = more signal.
Assay [11] can be described thus: ATP-based viability of Huh7 replicon cells – cell-based, CellTiter-Glo luminescence, basal, 48 h, cytotoxicity control for HCV replication inhibitor project, primary screen (AID 1143).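 Further: Huh7 hepatoma cells carrying a hepatitis C replication reporter with no stimulus; test concentration not given here.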 The settings on record: higher = more signal, called active from +8 up or from −8 down.
Assay [12] can be described thus: Pseudomonas biofilm growth suppression – PAO1 strain, BacTiter-Glo luminescence, LB-PBS, primary screen (AID 1144). The settings on record: P. aeruginosa PAO1 biofilm, 12 h, higher = more signal.
The nature of assay [13]: basal CRE-LacZ reporter activity in PC12 – cell-based, unstimulated, primary screen (AID 1145). The settings on record: no forskolin, luminescence, 4.5 h, higher = more signal, called active from +8 up or from −8 down.
A short description of assay [14]: forskolin-driven CRE-LacZ activity in PC12 – cell-based, CRE-LacZ reporter, forskolin-stimulated, primary screen (AID 1146).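 Further: PC12 cells with 6xCRE LacZ reporter stimulated by forskolin 10 µM; beta-galactosidase reporter signal reflecting CREB driven transcription.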 The settings on record: luminescence, 4.5 h, higher = more signal, called active from +8 up or from −8 down.
Assay [15] has as its target Streptavidin (Streptomyces avidinii) (UniProt P22629). Nature of the assay: compounds binding control protein streptavidin – biophysical, small-molecule microarray, 635/667 nm fluorescence, artefact control for SMM compound annotation, primary screen (AID 1147).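 Further: signal reflects streptavidin binding to arrayed compounds as a control protein.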 The settings on record: higher = more signal.
Assay [16] in a line: probe aInhba binding on compound microarray – biochemical, small-molecule microarray, 635/667 nm fluorescence, primary screen (AID 1148).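 Further: score merges 667nm spot fluorescence with signal-to-noise for antibody binding to printed compounds.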 The settings on record: higher = more signal.
In assay [17] the target is Torsin-1A (Homo sapiens) (UniProt O14656). Kind of assay: TOR1A wild-type binding on microarray – cell lysate, small-molecule microarray, lysate, 635/667 nm, primary screen (AID 1149). The settings on record: COS7 hTOR1A-WT lysate, 635 nm fluorescence, higher = more signal.
For assay [18] the target is unchanged. Kind of assay: torsin A mutant lysate binding on microarrays – cell lysate, small-molecule microarray, COS7 lysate, 635/667 nm fluorescence, primary screen (AID 1150).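 Further: score pools 667 nm emission and signal to noise measuring lysate protein binding.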 The settings on record: COS7 hTOR1A mutant lysate, 635 nm fluorescence, higher = more signal.
In assay [19] the test system is Sonic hedgehog protein (Shh). Nature of the assay: Sonic hedgehog microarray binding compounds – biochemical, small-molecule microarray, 635/667 nm fluorescence, primary screen (AID 1151).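 Further: Shh protein binding to compounds spotted on small-molecule microarray slides; score combines spot fluorescence intensity with signal-to-noise across triplicate slides.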 The settings on record: 635 nm fluorescence, higher = more signal.

Sequence of Luciferin 4-monooxygenase (Photinus pyralis) (P08659 whole entry, looked up): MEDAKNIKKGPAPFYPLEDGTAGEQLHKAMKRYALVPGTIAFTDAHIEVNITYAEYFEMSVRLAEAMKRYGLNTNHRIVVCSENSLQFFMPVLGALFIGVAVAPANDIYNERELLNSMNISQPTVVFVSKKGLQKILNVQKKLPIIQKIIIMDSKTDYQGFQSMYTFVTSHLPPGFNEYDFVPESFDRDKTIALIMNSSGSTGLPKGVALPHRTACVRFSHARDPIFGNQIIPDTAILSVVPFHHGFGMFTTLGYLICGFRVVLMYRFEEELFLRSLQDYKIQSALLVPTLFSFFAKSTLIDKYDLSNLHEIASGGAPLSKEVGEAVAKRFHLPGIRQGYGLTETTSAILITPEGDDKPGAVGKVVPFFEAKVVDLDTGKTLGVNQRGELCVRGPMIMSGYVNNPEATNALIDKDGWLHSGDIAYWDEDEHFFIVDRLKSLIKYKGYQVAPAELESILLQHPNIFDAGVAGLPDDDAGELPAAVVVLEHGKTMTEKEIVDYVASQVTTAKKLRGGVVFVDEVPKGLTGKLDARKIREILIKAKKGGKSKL
Sequence of Follistatin (Homo sapiens) (P19883 whole entry, looked up): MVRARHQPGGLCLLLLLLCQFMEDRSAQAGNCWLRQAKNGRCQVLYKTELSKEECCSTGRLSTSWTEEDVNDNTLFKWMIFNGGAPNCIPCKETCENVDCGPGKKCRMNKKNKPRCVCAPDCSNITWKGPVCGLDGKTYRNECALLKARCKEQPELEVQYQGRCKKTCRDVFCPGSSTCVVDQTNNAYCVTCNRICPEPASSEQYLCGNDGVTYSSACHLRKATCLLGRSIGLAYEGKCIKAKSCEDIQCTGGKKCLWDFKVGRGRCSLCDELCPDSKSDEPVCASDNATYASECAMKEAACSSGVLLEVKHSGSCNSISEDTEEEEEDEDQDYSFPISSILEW
Sequence of Torsin-1A (Homo sapiens) (O14656 whole entry, looked up): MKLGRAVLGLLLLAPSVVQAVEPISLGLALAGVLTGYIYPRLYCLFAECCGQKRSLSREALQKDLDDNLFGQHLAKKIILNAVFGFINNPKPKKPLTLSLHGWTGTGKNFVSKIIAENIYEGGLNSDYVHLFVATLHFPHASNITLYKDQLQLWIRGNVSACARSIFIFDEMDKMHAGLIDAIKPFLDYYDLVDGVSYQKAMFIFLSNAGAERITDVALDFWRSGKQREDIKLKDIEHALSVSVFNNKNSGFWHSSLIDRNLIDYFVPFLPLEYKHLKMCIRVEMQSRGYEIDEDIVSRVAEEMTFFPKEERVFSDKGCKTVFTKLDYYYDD
Sequence of Fibroblast growth factor 2 (Homo sapiens) (P09038 whole entry, looked up): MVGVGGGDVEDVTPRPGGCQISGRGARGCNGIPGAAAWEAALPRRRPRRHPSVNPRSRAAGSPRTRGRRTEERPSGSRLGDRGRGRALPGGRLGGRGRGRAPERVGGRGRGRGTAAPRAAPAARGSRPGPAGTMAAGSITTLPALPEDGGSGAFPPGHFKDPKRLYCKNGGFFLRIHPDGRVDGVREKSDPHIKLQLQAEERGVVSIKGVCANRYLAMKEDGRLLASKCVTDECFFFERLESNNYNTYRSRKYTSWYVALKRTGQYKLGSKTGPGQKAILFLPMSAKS
Sequence of Focal adhesion kinase 1 (Homo sapiens) (Q05397 whole entry, looked up): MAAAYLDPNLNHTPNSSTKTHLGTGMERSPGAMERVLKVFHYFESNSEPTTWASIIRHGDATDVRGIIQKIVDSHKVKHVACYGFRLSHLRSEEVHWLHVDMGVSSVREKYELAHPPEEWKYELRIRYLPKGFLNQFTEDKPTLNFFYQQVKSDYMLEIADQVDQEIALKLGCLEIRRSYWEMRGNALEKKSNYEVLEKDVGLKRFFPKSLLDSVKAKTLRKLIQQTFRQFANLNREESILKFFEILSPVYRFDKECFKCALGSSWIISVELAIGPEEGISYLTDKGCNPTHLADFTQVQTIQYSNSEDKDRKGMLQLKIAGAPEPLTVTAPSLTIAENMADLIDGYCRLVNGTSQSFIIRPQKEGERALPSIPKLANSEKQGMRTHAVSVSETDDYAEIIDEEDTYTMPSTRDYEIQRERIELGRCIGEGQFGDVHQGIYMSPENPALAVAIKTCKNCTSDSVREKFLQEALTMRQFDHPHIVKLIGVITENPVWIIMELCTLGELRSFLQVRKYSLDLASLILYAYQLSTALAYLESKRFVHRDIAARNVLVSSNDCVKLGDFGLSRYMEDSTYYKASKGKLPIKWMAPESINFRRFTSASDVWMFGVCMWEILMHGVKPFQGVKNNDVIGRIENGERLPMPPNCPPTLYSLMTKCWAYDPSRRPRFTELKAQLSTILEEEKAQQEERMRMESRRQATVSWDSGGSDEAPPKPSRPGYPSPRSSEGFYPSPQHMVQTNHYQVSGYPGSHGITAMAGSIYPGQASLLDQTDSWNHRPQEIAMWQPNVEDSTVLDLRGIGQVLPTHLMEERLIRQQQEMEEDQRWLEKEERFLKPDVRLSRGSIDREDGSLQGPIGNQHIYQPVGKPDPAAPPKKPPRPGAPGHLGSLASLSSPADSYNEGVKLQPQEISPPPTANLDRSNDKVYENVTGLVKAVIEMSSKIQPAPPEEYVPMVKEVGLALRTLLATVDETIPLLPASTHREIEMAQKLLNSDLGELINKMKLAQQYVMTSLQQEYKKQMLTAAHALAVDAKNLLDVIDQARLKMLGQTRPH
Sequence of Streptavidin (Streptomyces avidinii) (P22629 whole entry, looked up): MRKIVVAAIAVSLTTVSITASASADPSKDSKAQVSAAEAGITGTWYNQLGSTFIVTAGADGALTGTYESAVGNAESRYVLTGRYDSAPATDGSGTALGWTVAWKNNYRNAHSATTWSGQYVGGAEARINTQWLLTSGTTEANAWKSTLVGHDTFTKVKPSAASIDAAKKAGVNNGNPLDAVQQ

Turning to `CC(C)CNC(=O)[C@@H]1c2ccccc2C(=O)N(Cc2ccccc2Cl)[C@H]1c1ccc(CO)cc1`, the composite z-score was 1.48 in assay [1]; 0.844 in assay [2]; 0.401 in assay [3]; -1.73 in assay [4]; -0.158 in assay [5]; 0.223 in assay [6]. Further, the composite z-score in the assay with Lefty1 is -0.785; in assay [8], -0.215; in assay [10], -0.0721; in [15] it was -0.222; in assay [16] it was -0.204; in the assay with Torsin-1A (Homo sapiens) [17], 0.0521. Besides, the composite z-score with Torsin-1A (Homo sapiens) [18] was 0.13; in [19] it was 0.145. Also, the z-score in assay [7] was 0.572; in [9], 0.686 (inactive); in assay [11] it was -0.121 (inactive); in [12], -0.431 (inactive); in [13], -0.179 (inactive); in assay [14] it was -0.867 (inactive).

For `CCOC(=O)C1=CC[C@@H](c2ccc(F)cc2)N(S(=O)(=O)c2ccc(C)cc2)[C@H]1c1ccc([N+](=O)[O-])cc1`, the composite z-score was 0.353 in assay [1]; 1.19 in [2]; 0.866 in assay [3]; 0.954 in [4]; 0.283 in assay [5]; -0.218 in assay [6]. Moreover, the composite z-score is 0.242 with Lefty1; 0.742 in [8]; 0.0382 in [10]; 0.812 in assay [15]; 0.0131 in assay [16]; -0.116 with Torsin-1A (Homo sapiens) [17]. For the same compound, the composite z-score with Torsin-1A (Homo sapiens) [18] was 0.599; in assay [19], -0.0316. In addition, the z-score in [7] was 1.83; in [9] it was 2.28 (inactive); in assay [11] it was -2.52 (inactive); in assay [12], -1.24 (inactive); in assay [13], -1.73 (inactive); in [14] it was 0.66 (inactive).

As to `C=CCNC(=O)[C@H]1[C@@H]2C(=O)O[C@@H](c3ccccc3)[C@@H](c3ccccc3)N2[C@@H](c2ccc(O)cc2)[C@]12C(=O)Nc1ccc(C#CC3=CCCCC3)cc12`, the composite z-score in [1] amounted to 1.3; in [2], 1.02; in assay [3], 0.0897; in [4], 0.531; in assay [5] it was 0.886; in assay [6], 0.355. Besides, the composite z-score in the assay with Lefty1 came to 0.916; in assay [8] it was 0.622; in assay [10] it was 0.121; in [15] it was 1.18; in [16], 0.616; in the assay with Torsin-1A (Homo sapiens) [17] it was 1.75. In addition, the composite z-score came out at 0.462 in the assay with Torsin-1A (Homo sapiens) [18] and 2 in [19]. Moreover, the z-score in [7] was 0.88; in assay [9], 0.0736 (inactive); in [11] it was -3.15 (inactive); in assay [12], -0.0901 (inactive); in [13], -0.671 (inactive); in [14], 0.21 (inactive).

Consider `COc1ccc(C#Cc2ccc3c(c2)[C@]2(C(=O)N3)[C@H](C(=O)Nc3nc4ccccc4s3)[C@H]3C(=O)O[C@H](c4ccccc4)[C@H](c4ccccc4)N3[C@@H]2c2ccc(OCCO)cc2)cc1`, for which the composite z-score in [1] is 1.11; in assay [2], 0.98; in assay [3], 0.266; in assay [4], 0.731; in assay [5] it was 1.38; in assay [6], 0.83. Further, the composite z-score in the assay with Lefty1 was 0.949; in [8] it was 1.29; in [10], 0.505; in assay [15], 1.57; in assay [16], 0.153; in the assay with Torsin-1A (Homo sapiens) [17], 0.504. Also, the composite z-score with Torsin-1A (Homo sapiens) [18] was 0.887; in assay [19] it was 1.06. Further, the z-score in assay [7] was -2.33; in assay [9], -3.53 (inactive); in assay [11] it was -0.974 (inactive); in [12] it was -0.953 (inactive); in assay [13] it was -1.43 (inactive); in [14], -0.545 (inactive).

For the compound `CCCCC(=C=CC[C@@H](O)c1cccc(OCCO)c1)C[C@@H](O)COCc1ccccc1`, the composite z-score in assay [1] is 0.457; in assay [2], -0.122; in assay [3] it was 0.116; in assay [4], 0.982; in [5], -0.211; in assay [6], -0.178. In addition, the composite z-score in the assay with Lefty1 was -0.0843; in [8], 0.498; in [10], -0.225; in assay [15] it was -0.577; in assay [16], -0.05; with Torsin-1A (Homo sapiens) [17], -0.387. Besides, the figures for the composite z-score (with Torsin-1A (Homo sapiens) [18]; in assay [19]) were -0.444 and 0.362, respectively. Besides, the z-score in [7] was 0.732; in [9] it was -1.88 (inactive); in [11], -2.51 (inactive); in assay [12], -0.279 (inactive); in [13], 6.81 (inactive); in assay [14] it was -0.731 (inactive).

Values taken from PubChem BioAssay.
